Experimental data as given in PubChem BioAssay.
Active and inactive are the calls of the source.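 Rule for the calls, unless noted: active = compounds that lower viability of the colon cancer cells in the luminescence readout, with no numeric limit stated; inactive = the rest.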

Columns and labels:
[1] = Wnt pathway potentiators raising nuclear beta-catenin – imaging, WNT3A-conditioned medium, mouse C2C12, NPC library, primary screen (AID 1117326; in the data active = nuclear beta-catenin stimulation mostly above about 4.2%, no sharp cut-off; inactive = mostly below about 10%; note: reference of the scale not given here); conditions: stronger effect = higher value
[2] = stimulators of insulin release from INS-1E, primary screen, cell-based, 5 mM glucose, NPC library (AID 1117329;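 active = compound raises insulin release from rat beta cells at 5 mM glucose, no numeric limit stated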; note: reference of the scale not given here); conditions: rat INS-1E insulin secretion, at 10 µM, stronger effect = higher value
[3] = growth inhibition of GSK3B-pretreated HCT116 cells – cell-based, CellTiter-Glo, 0.2 to 20 µM (AID 1117336;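 active = compounds lowering colon cancer cell viability after pretreatment blocking the GSK3B kinase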); conditions: HCT116 viability after GSK3B inhibitor, at 20 µM, stronger effect = higher value
[4] = inhibition of endothelial tube formation, primary screen, imaging, VEGF stimulated, CD31 staining, tube area, NPC library (AID 1117340;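 active = compound that reduces growth-factor-driven endothelial tube area in a mixed cell culture, no cutoff stated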); conditions: VEGF-stimulated ADSC/ECFC co-culture, at 10 µM, stronger effect = higher value
[5] = GLP1 release stimulators, primary, NCI-H716, NPC library (AID 1117341;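 active = compound raises GLP1 secretion from the human gut endocrine cells, with no numeric limit stated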; note: reference of the scale not given here); conditions: NCI-H716 cells, at 10 µM, stronger effect = higher value
[6] = HCT116 colon cancer cell growth inhibition, primary screen, CellTiter-Glo luminescence, NPC library (AID 1117342;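 active = compounds that lower survival of HCT116 colon cancer cells in the luminescence readout, no numeric limit stated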); conditions: at 20 µM (top of the series)
[7] = reduced SW480 viability measured with CellTiter-Glo, NPC library, primary (AID 1117343); conditions: CellTiter-Glo luminescence; at 20 µM (top of the series)
[8] = NPC library primary testing for decreased DLD-1 cell viability via CellTiter-Glo (AID 1117346;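 active = compounds that lower survival of DLD-1 colon cancer cells in the luminescence readout, no cutoff given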); conditions: DLD-1 viability, CellTiter-Glo luminescence; at 20 µM (top of the series)

SMILES	nuclear beta-catenin stimulation ([1]; at 10 µM)	nuclear beta-catenin stimulation ([1]; stimulation, at 2 µM)	insulin secretion stimulation [2]	viability decrease [3]	tube area decrease [4]	GLP1 secretion stimulation [5]	inhibition of viability [6]	viability decrease (inhibition) [7]	viability decrease (inhibition) [8]
O=C1CCC(C(=O)O)N1 (stereo not drawn)	-1.2% (inactive)	2.3%	2.6% (inactive)	-7.5% (inactive)	6.4% (inactive)	-3.6% (inactive)	2.4% (inactive)	-1.5% (inactive)	-4% (inactive)
O=C(NCN1CCOCC1)c1cnccn1	1.4% (inactive)	0.7%	0.2% (inactive)	15.3% (inactive)	7.8% (inactive)	-2.9% (inactive)	29.4% (inactive)	40.1% (inactive)	8.3% (inactive)
CC(C)(C)CC(=O)OCC(=O)[C@@]1(O)CC[C@H]2[C@@H]3CCC4=CC(=O)C=C[C@]4(C)[C@H]3[C@@H](O)C[C@@]21C	3% (inactive)	0.9%	0% (inactive)	-93.8% (inactive)	10.8% (inactive)	3.3% (inactive)	20.7% (inactive)	57.4% (active)	13.2% (inactive)
CCOc1cc(OCC)c(C(=O)CCC(=O)O)cc1OCC	-1.4% (inactive)	0.2%	0.5% (inactive)	-11.3% (inactive)	3.4% (inactive)	-1.3% (inactive)	11.4% (inactive)	0.4% (inactive)	3.7% (inactive)
c1ccc(-c2nc[nH]c2-c2ccccc2)cc1	0.2% (inactive)	2.7%	-1.3% (inactive)	-7.1% (inactive)	12.1% (inactive)	3.1% (inactive)	-17.5% (inactive)	55% (active)	-0.05% (inactive)
Nc1ccc(C(=O)N2CC3CC(CN(Cc4ccccc4)C3)C2)cc1	3.2% (inactive)	0.5%	0.1% (inactive)	1.2% (inactive)	-12.8% (inactive)	1.7% (inactive)	23.2% (inactive)	9.4% (inactive)	7.3% (inactive)
O=C(OC1C[C@@H]2CC3C[C@@H](C1)N2CC3=O)c1c[nH]c2ccccc12 (stereo partly drawn)	-1.1% (inactive)	-0.5%	10.8% (inactive)	4.3% (inactive)	-15.2% (inactive)	0.9% (inactive)	42% (inactive)	12.6% (inactive)	17.7% (inactive)
